About 65 (0.07%) of roughly 96,000 compounds were called active. Rule as the data show it: active = inhibition above about 25%; inactive = the rest. Only a selection was taken, and actives are over-represented in it overall.

The values that follow come from PubChem BioAssay AID740 (SRMLSC, 2007).

The assay in a line: unspecified inhibition readout at 50 µM (AID 740). The conditions noted are these: unspecified screen; active compounds read high.
In general, inhibition refers to how much of the control response was suppressed. With `COCCNC(=O)C(c1ccccc1C)N(CCOC)C(=O)Cn1nnc2ccccc21` (configuration not stated), the inhibition was 1.03% (inactive).

As for `COCCn1c(-c2cccs2)nc2c(c(=O)c3ccccc3n2C)c1=O`, the inhibition was 12.7% (inactive).

As to `COc1ccc(S(=O)(=O)Nc2ccc(C)cc2)cc1N(C)S(=O)(=O)c1ccc(Cl)cc1`, the inhibition result was “inactive”.

With `Cc1ccc(NC(=O)C2CCN(S(=O)(=O)c3cccs3)CC2)cc1C`, the inhibition was 0.17% (inactive).

For `COc1ccc2c(c1OC)C(=O)OC2c1c(O)n(Cc2ccc(F)cc2)c(=O)[nH]c1=O` (configuration not stated), the inhibition entry is “inactive”.

With `Cc1ccc(NC(=O)NCCCN2CCCC2=O)cc1`, the inhibition was 1.44% (inactive).

With `O=C(c1ccco1)N1CCN(c2cc(C(F)(F)F)nc3ncnn23)CC1`, the inhibition was 1.54% (inactive).

As to `CCC(CC)c1nnc(NC(=O)CN2C(=O)C3C4C=CC(C4)C3C2=O)s1` (configuration not stated), the inhibition entry was “inactive”.

As for `O=c1[nH]nc(Sc2ncnc3sccc23)n1CCc1ccccc1`, the inhibition was 9.99% (inactive).

On to `COC(=O)c1ccc(C2NC(=S)N(c3ccccc3)C(C)=C2C(=O)Nc2ccccc2OC)cc1` (configuration not stated), for which the inhibition entry is “inactive”.

For `O=C(CN1CCN(c2ncccn2)CC1)NCCC1=CCCCC1`, the inhibition was 50.1% (active).

Regarding `Cc1cc2oc(C(=O)Nc3cccnc3)c(C)c2cc1C`, the inhibition result was “inactive”.

For the molecule `CCCCN(CC)CCNc1c(N2CCN(C(=O)OCC)CC2)c(=O)c1=O`, the inhibition result is “inactive”.

Turning to `CC(=O)Nc1cc(-c2nn(C)c(=O)c3ccccc23)ccc1N1CCCCC1`, the inhibition entry is “inactive”.

With `Cc1ccccc1NC(=S)C1=C(O)c2sccc2N(C)S1(=O)=O`, the inhibition result was “inactive”.

Regarding `CS(=O)(=O)N1CCN(c2ccccc2NC(=O)Cc2ccc(Cl)cc2)CC1`, the inhibition was 1.42% (inactive).

Take `Cc1ccn2c(NC(=O)c3ccccc3)c(-c3cccs3)nc2c1`: the inhibition result was “inactive”.

Consider `COC(=O)CC(NC(=O)c1ccco1)c1ccc(C(C)C)cc1` (configuration not stated), for which the inhibition entry was “inactive”.

In the case of `O=C(CN1CCN(C2CCCCC2)CC1)NCCC1=CCCCC1`, the inhibition result was “inactive”.

Take `O=C1NC2=C(CCc3ccccc32)C(c2ccc(Br)cc2)N1` (configuration not stated): the inhibition was 70.4% (active).

Take `CCn1c(N2CCN(CC(=O)c3c[nH]c4ccccc34)CC2)nc2c1c(=O)[nH]c(=O)n2C`: the inhibition was 0.91% (inactive).

As for `Cc1c(NC(=O)c2ccc(F)cc2)c(=O)n(-c2ccccc2)n1C`, the inhibition result was “inactive”.

For `O=C(CSc1nnc(Cc2ccccc2)n1Cc1ccco1)NC1CCCC1`, the inhibition was 4.05% (inactive).

Consider `Cc1ccc(NC(=O)c2noc3c2CCc2ccccc2-3)cc1`, for which the inhibition entry is “inactive”.

As for `CCOc1ccc(NCc2nnc(SCC(=O)Nc3cc(C)on3)n2-c2ccc(OC)cc2)cc1`, the inhibition entry is “inactive”.

In the case of `CC(c1ccco1)N(C(=O)COc1ccc(Cl)cc1)c1ccccn1` (configuration not stated), the inhibition was 32.6% (active).

Consider `NC(=S)NNc1cccc(Cl)c1`, for which the inhibition result was “inactive”.

For the molecule `Cn1ccnc1SC(=O)N1c2ccccc2Sc2ccccc21`, the inhibition entry was “inactive”.

Turning to `COc1ccc(C(=O)C(CN2CCCC2)c2ccccc2)cc1` (configuration not stated), the inhibition was 8.35% (inactive).

Turning to `CCCCCn1c(=O)c(C(=O)Nc2c(C)n(C)n(-c3ccccc3)c2=O)c(O)c2ccccc21`, the inhibition was 34.4% (active).

Regarding `COc1cc(C2C(C#N)=C(C)NC3=C2C(=O)c2ccccc23)cc(OC)c1OC` (configuration not stated), the inhibition was 3.83% (inactive).

For `O=C(CSc1ccc2nnc(-c3ccncc3)n2n1)NCc1ccco1`, the inhibition is 28.9% (active).

For `CC(=O)Nc1ccc(Nc2ncnc3c2cnn3-c2ccccc2)cc1`, the inhibition was 38.2% (active).

As for `CC1CCCN(C(=O)Nc2cccc(NC(=O)N3CCCC(C)C3C)c2)C1C` (configuration not stated), the inhibition is 0.11% (inactive).

Take `CC1(C)Cc2c(c(N3CCOCC3)nc3sc4c(NN)ncnc4c23)CS1`: the inhibition is 27.3% (active).

On to `CC(C)(c1ccccc1)c1ccc(OCCn2cnc3ccccc3c2=O)cc1`, for which the inhibition entry was “inactive”.

As for `c1ccc(CSc2nnnn2-c2cccc3ccccc23)nc1`, the inhibition is 3.06% (inactive).

In the case of `CCC1CCCCN1C(=O)Nc1cccc(NC(=O)N2CCCCC2CC)c1` (configuration not stated), the inhibition is 31.9% (active).

Turning to `CCSc1nnc([C@H](Cc2ccccc2)NC(=O)OC(C)(C)C)o1`, the inhibition is 26.7% (active).

As to `Cc1ccc(C2NC(=O)Cc3ccccc32)cc1` (configuration not stated), the inhibition is 0.52% (inactive).

Turning to `c1ccc(NC2=Nc3ccccc3CS2)cc1`, the inhibition is 0.05% (inactive).

`O=C1NCCCc2c1oc1cc(Br)c(O)c(Br)c21`: the inhibition is 4.63% (inactive).

Turning to `CC(C)c1ccc(C2NC(=O)NC3=C2CCc2ccccc23)cc1` (configuration not stated), the inhibition was 5.37% (inactive).

Consider `CC(C)(C)c1ccc(OCCN2CCCC2)cc1`, for which the inhibition result was “inactive”.

Take `COc1ccccc1Cn1c(=O)c2ccccc2n2c(Sc3ncnc4sccc34)nnc12`: the inhibition was 65.1% (active).

In the case of `COc1ccc(-c2cc(C(F)(F)F)nc(SCCC(=O)Nc3cc(C)on3)n2)cc1`, the inhibition entry is “inactive”.

Turning to `O=C(c1ccc(F)cc1)C(CN1CCOCC1)c1ccccc1` (configuration not stated), the inhibition entry is “inactive”.

As to `Cc1nc2ccc(NC(=O)C3CCN(S(=O)(=O)c4cccs4)CC3)cc2s1`, the inhibition was 30.7% (active).

Regarding `Cc1cc(Oc2ccc(C#N)cc2)nc(N2CCOCC2)n1`, the inhibition result was “inactive”.

For the molecule `Cc1ccc2c(C)c(C(=O)Nc3cccnc3)oc2c1`, the inhibition is 90.2% (active).

With `Cc1ccc(S(=O)(=O)CC(N)=O)cc1`, the inhibition is 0.12% (inactive).

Turning to `Cc1nc2nc(-c3ccccc3)[nH]n2c(=O)c1Cc1ccccc1`, the inhibition is 62% (active).

As for `C=CCOc1ccc(/C(CC)=N/O)c(OC)c1`, the inhibition is 1.57% (inactive).

As for `CCCn1ncc(C(=O)O)c1C`, the inhibition was 0.49% (inactive).

In the case of `O=C(Nc1c(-c2ccccc2)nc2sccn12)c1ccccc1`, the inhibition is 48.5% (active).

On to `CCCCn1c(=O)c(C(=O)Nc2cnccn2)c(O)c2ccccc21`, for which the inhibition was 1.68% (inactive).

Regarding `CC(=O)Nc1cc(C(C)C)c(O)c(C(C)C)c1`, the inhibition is 0.28% (inactive).

Regarding `O=C(Nc1ccc2nc3n(c(=O)c2c1)CCCCC3)c1ccccn1`, the inhibition was 2.45% (inactive).

As for `O=C(Nc1ccc(Cl)cc1)N1CCCC1`, the inhibition entry was “inactive”.

With `COc1cccc(-c2nc(CS(=O)(=O)CC(=O)N3CCc4ccccc43)c(C)o2)c1`, the inhibition result is “inactive”.

On to `Clc1cccc(CSc2nnc([C@@H]3CCCN3)o2)c1`, for which the inhibition entry is “inactive”.

With `Cc1ccc(NC(=S)C2=C(O)c3ccccc3N(C)S2(=O)=O)cc1`, the inhibition is 9.88% (inactive).
